{"source": "PubChem BioAssay (Tox21)", "note": "Results filed as inconclusive are left out. A number with no mark means an inactive call. The source made the active and inactive calls. Calls come from the whole dose curve. % is set by controls: 0 for no effect and ±100 for the full control effect; potency is the fitted concentration of half-maximal effect."}
{"target": "Thyrotropin receptor (Homo sapiens) (UniProt P16473)", "sequence (P16473 whole entry, looked up)": "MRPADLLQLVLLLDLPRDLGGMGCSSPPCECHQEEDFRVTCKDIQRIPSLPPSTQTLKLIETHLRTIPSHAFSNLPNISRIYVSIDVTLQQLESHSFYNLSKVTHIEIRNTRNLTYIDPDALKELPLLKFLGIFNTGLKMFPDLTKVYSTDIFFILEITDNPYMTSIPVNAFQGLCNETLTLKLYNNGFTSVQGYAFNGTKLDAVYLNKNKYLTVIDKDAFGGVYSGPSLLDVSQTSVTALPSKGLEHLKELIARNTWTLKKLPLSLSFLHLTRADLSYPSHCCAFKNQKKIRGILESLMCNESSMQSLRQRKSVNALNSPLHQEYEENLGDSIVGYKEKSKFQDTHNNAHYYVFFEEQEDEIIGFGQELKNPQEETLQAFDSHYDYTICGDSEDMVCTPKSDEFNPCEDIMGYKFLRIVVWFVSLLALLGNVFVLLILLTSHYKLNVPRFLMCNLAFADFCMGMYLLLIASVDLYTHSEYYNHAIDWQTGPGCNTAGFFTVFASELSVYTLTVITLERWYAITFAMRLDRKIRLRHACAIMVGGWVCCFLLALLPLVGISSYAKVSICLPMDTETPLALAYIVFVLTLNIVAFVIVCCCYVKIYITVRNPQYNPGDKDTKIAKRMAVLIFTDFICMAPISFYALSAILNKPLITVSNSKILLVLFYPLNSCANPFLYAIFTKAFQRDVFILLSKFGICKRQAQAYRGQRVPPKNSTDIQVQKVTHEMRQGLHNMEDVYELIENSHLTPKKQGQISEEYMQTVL", "assay": "qHTS assay to identify small molecule antagonists of the thyroid stimulating hormone receptor (TSHR) signaling pathway (AID 1259385); note: nearly all actives have a fitted effect of over 20% in size", "settings": "TSHR-HEK293 cAMP HTRF, TSH-stimulated antagonist mode; series mostly up to 92.4 µM; activity change, negative = inhibition: at the top concentration", "text": "U.S. Tox21 Program National Center for Advancing Translational Sciences [NCATS] NIH Chemical Genomics Center [NCGC] U.S. Environmental Protection Agency [EPA] National Institutes of Environmental Health Sciences [NIEHS] National Toxicology Program [NTP] U.S. Food and Drug Administration [FDA] Tox21 Assay Overview: TSHR is the receptor for thyrotropin (thyroid stimulating hormone or TSH), a member of the glycoprotein hormone family. TSH is released by the anterior pituitary gland and is the main regulator of thyroid gland growth and development. Upon binding circulating thyrotropin, a G-protein signal cascade activates adenylyl cyclase and […] cAMP concentration is increased. cAMP is a key second messenger involved extensively in cellular signal transduction pathways associated with the majority of G-protein coupled receptors (GPCRs). The activation of these GPCRs by neurotransmitters, lipids, nucleotides, peptides and hormones results in the activation or the inhibition of plasma membrane-bound adenylate cyclase through heterotrimeric G-proteins. A cell-based TSHR assay can be used to screen chemical compounds that modulate TSHR either in agonist or antagonist mode.\nTox21 Assay Protocol Summary: TSHR-Hek293 cells were dispensed at 800 cells/4uL/well in 1536-well white plates using a Multidrop dispenser. After the assay plates were incubated at a 37C/5% CO2 incubator for 18 hrs, 23 nL of compounds dissolved in DMSO, positive controls or DMSO only was transferred to the assay plate by a pin tool, followed by 1 ul medium containing Ro20-1724. For the antagonist mode screening, 1 uL of TSH was added on the top of the cell/compound mixtures to achieve a final agonist concentration of 1.5 ng/mL. After 30 min of incubation at room temperature, 2.5 ul/well of cAMP-d2 and 2.5 ul/well of anti-cAMP-cryptate were added respectively into the assay plates using a Flying Reagent Dispenser. The plates were incubated at room temperature for 1 hr. The fluorescence intensity in the plates was measured using an Envision plate reader. Each test compound was measured at 15 concentrations and in triplicates."}
{"smiles": "NC[C@H]1O[C@H](O[C@H]2[C@H](O)[C@@H](O[C@H]3O[C@H](CO)[C@@H](O)[C@H](N)[C@H]3O)[C@H](N)C[C@@H]2N)[C@H](O)[C@@H](O)[C@@H]1O", "activity change, negative = inhibition": "-7.09% [at 8.39 µM]"}
{"smiles": "O=S1(=O)N=C(O)c2ccccc21", "activity change, negative = inhibition": "-0.0828% [at 42.5 µM]"}
{"smiles": "O=C(O)C1CCC(C(=O)O)CC1", "note": "(stereo not given)", "activity change, negative = inhibition": "0.164%"}
{"smiles": "CCCCCCCCN(C)C", "activity change, negative = inhibition": "-0.101%"}
{"smiles": "CCCCCCCCCC(=O)OCC", "activity change, negative = inhibition": "1.02%"}
{"smiles": "O=[N+]([O-])c1cccc(Cl)c1Cl", "activity change, negative = inhibition": "-9.53%"}
{"smiles": "CC(Cc1cccc(C(F)(F)F)c1)NCCOC(=O)c1ccccc1", "note": "(stereo not given)", "activity change, negative = inhibition": "-8.21% [at 42.5 µM]"}
{"smiles": "Nc1cnn([C@@H]2O[C@H](CO)[C@@H](O)[C@H]2O)c(=O)n1", "activity change, negative = inhibition": "2.29%"}
{"smiles": "O=c1[nH]cnc2ccccc12", "activity change, negative = inhibition": "-0.259%"}
{"smiles": "CC[C@H](C)[C@@H](C(=O)O)n1sc2ccccc2c1=O", "activity change, negative = inhibition": "-0.229%"}
{"smiles": "CC(C)(C)c1ccc(S)cc1", "activity change, negative = inhibition": "1.81%"}
{"smiles": "CC(C)NCC(O)c1cc(O)cc(O)c1", "note": "(stereo not given)", "activity change, negative = inhibition": "2.85% [at 42.5 µM]"}
{"smiles": "CCCCCCCC/C=C\\CCCCCCCC(N)=O", "activity change, negative = inhibition": "-0.574%"}
{"smiles": "CCCCCCCCCCCCC(=O)O", "activity change, negative = inhibition": "0.666%"}
{"smiles": "CC(=O)c1c(C)c([N+](=O)[O-])c(C(C)(C)C)c([N+](=O)[O-])c1C", "activity change, negative = inhibition": "8.85%"}
{"smiles": "CCCCOc1ccc(CC(=O)NO)cc1", "activity change, negative = inhibition": "6.71% [at 42.5 µM]"}
{"smiles": "O=C1c2cccc(O)c2C(=O)c2c(O)cc(CO)cc21", "activity change, negative = inhibition": "1.93%"}
{"smiles": "CC(C)(C)c1cc(O)c(C(C)(C)C)cc1O", "Potency": "61.1 µM (active)"}
{"smiles": "C=CC[N+]1([C@H]2C[C@H]3[C@@H]4CC[C@H]5C[C@H](OC(C)=O)[C@@H](N6CCCCC6)C[C@]5(C)[C@H]4CC[C@]3(C)[C@H]2OC(=O)CC)CCCCC1", "activity change, negative = inhibition": "-5.37% [at 42.5 µM]"}
{"smiles": "Nc1ccc(C(=O)N2CC3CC(CN(Cc4ccccc4)C3)C2)cc1", "activity change, negative = inhibition": "1.31% [at 42.5 µM]"}
{"smiles": "CCC(=O)OC(C)(C)C1CC=C(C)CC1", "note": "(stereo not given)", "activity change, negative = inhibition": "0.21%"}
{"smiles": "CCCC(C)C", "activity change, negative = inhibition": "0.0164%"}
{"smiles": "O=C(Nc1ccccc1)OCC(CN1CCCCC1)OC(=O)Nc1ccccc1", "note": "(stereo not given)", "Potency": "18.8 µM (active)"}
{"smiles": "CCCCCCCCCCCCCCC1CO1", "note": "(stereo not given)", "activity change, negative = inhibition": "-2.78%"}
{"smiles": "Cn1c(N)nc2nc[nH]c2c1=O", "Potency": "48 µM (active)"}
{"smiles": "O=C(NN1CCCC1)NS(=O)(=O)c1ccc(Cl)cc1", "activity change, negative = inhibition": "0.244% [at 42.5 µM]"}
{"smiles": "C[Si](C)O[Si](C)(C)O[Si](C)(C)O[Si](C)C", "activity change, negative = inhibition": "0.362%"}
{"smiles": "CCCCCCCCCO", "activity change, negative = inhibition": "3.23%"}
{"smiles": "c1ccc(OCc2ccc(CCCN3CCOCC3)cc2)cc1", "activity change, negative = inhibition": "-2.69% [at 42.5 µM]"}
{"smiles": "C=CCCCCCC", "activity change, negative = inhibition": "-1.28%"}
{"smiles": "COc1cc(C(C)(C)C)c(O)c(C(C)(C)C)c1", "activity change, negative = inhibition": "5.56%"}
{"smiles": "CC(C)(C)c1cc(CCC(=O)OCC(COC(=O)CCc2cc(C(C)(C)C)c(O)c(C(C)(C)C)c2)(COC(=O)CCc2cc(C(C)(C)C)c(O)c(C(C)(C)C)c2)COC(=O)CCc2cc(C(C)(C)C)c(O)c(C(C)(C)C)c2)cc(C(C)(C)C)c1O", "activity change, negative = inhibition": "-0.0248% [at 42.5 µM]"}
{"smiles": "O=C(O)c1cn(C2CC2)c2cc(Cl)c(F)cc2c1=O", "activity change, negative = inhibition": "1.13% [at 42.5 µM]"}
{"smiles": "Cc1occc1S", "activity change, negative = inhibition": "0.12%"}
{"smiles": "Cn1sccc1=O", "Potency": "inactive"}
{"smiles": "CC(O)C1CCCCC1", "note": "(stereo not given)", "activity change, negative = inhibition": "-2.73%"}
{"smiles": "CC(C)NCC(O)COc1ccc(CC(N)=O)cc1", "note": "(stereo not given)", "activity change, negative = inhibition": "0.0017%"}
{"smiles": "CCCCOC(=O)c1ccccc1C(=O)OCC(CC)CCCC", "note": "(stereo not given)", "activity change, negative = inhibition": "-0.252%"}
{"smiles": "C=CC(=O)OCCOC(=O)CCC(=O)O", "activity change, negative = inhibition": "4.28%"}
{"smiles": "CN1CCN(C2=Nc3cc(Cl)ccc3Nc3ccccc32)CC1", "activity change, negative = inhibition": "-3.83% [at 42.5 µM]"}
